This is a sample that favours compounds with a hit; in the whole collection about 11% have one here.
Pf growth 48h: P. falciparum growth inhibition at 48 hours (one generation); Potency, µM (doses to about 28.7 µM), without a hit: top-dose activity change, negative = inhibition, usual class: inhibitors; P. falciparum luciferase growth in erythrocytes, 48 h; hit rate 5.9% among 310,000; further: on the % scale 0 is the no-effect control and ±100 the full control effect
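Parasite viability was followed by luminescence of a genomically integrated firefly luciferase. Cultures held 0.1% parasitemia at 2% hematocrit (final), incubated under 5% CO2 at 37 C.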
Vaccinia Venus: vaccinia inhibition (Venus reporter); hit rate 0.46% among 330,000; Potency, µM (titrated, usually from 36.5 µM), for the others: at the top dose activity change, negative = inhibition, usual class: inhibitors; AID 720580; Vaccinia virus Venus reporter expression, fluorescence; calls by dose curve; tested in A549 cells; further: on the % scale 0 is the no-effect control and ±100 the full control effect; nearly all actives have a fitted effect of over 30% in size
NS1 function inh: influenza NS1 inhibition; Potency, µM (highest dose often 46.1 µM), for inactives: at the top dose activity, positive = more growth; hit rate 0.4% among 270,000; calls by dose curve; further: actives are rising curves; nearly all actives have a fitted effect of over 50% in size
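Recovery from NS1-induced slow growth read by OD600 in budding yeast switched to galactose assay medium (pH 6.0, -URA) at 1:100 dilution. Compound 23 nl per well; the matching strain lacking NS1 serves as control.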
Vaccinia mCherry: vaccinia inhibition (mCherry reporter). Vaccinia virus mCherry reporter infection, fluorescence. Potency, µM (titrated, usually from 36.5 µM), inactives show top-dose activity change, negative = inhibition, hits mostly inhibitors. hit rate 0.63% among 310,000; calls by dose curve; tested in A549 cells; further: on the % scale 0 is the no-effect control and ±100 the full control effect; nearly all actives have a fitted effect of over 35% in size
Pf growth 96h: P. falciparum growth inhibition at 96 hour, primary screen for plastid delayed-death inhibitors | Potency, µM (doses to about 28.7 µM), for inactives: top-dose activity change, negative = inhibition, usual class: inhibitors | P. falciparum luciferase reporter growth, 96 h | hit rate 6.9% among 320,000; further: on the % scale 0 is the no-effect control and ±100 the full control effect
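Two-generation exposure (96 h) targets delayed-death phenotype. Reporter parasites carrying integrated firefly luciferase, in red cells at 2% hematocrit and 0.05% parasitemia final, kept at 37 C, 5% CO2; luminescence loss indicates inhibition.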
HCV inhibitor: HCV inhibition; Huh7.5.1 HCVcc-Cre infection, luciferase reporter, 44 h; Potency, µM (highest dose often 41.8 µM), without a hit: top-dose activity change, negative = inhibition, most hits filed as inhibitors; hit rate 3.4% among 340,000; further: on the % scale 0 is the no-effect control and ±100 the full control effect
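Antiviral activity was scored by luciferase reporter output from cells infected with HCVcc-Cre (~0.5 moi) in presence of compound, 44 h infection period, cells seeded 1,000/well 4 h prior.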
Starred values were filed as active, the others as inactive; i = inactive; ? = inconclusive; nt = not tested or not shown. Unless noted, the call rests on the fitted dose curve; in most records, active means well fitted inhibition curve with a large enough effect; inconclusive means small, poorly fitted or top-dose-only effect, or another doubt; inactive means no such curve, though single readings can be large or run the other way. Potency means the concentration at half of the fitted maximal effect.

SMILES | Pf growth 48h | Vaccinia Venus | NS1 function inh | Vaccinia mCherry | Pf growth 96h | HCV inhibitor
CCOC(=O)c1[nH]c2c(c1-c1ccccc1)C(=O)CC(c1ccc(OC)c(OC)c1)C2 (configuration not stated) | ? | nt | -5.1% | nt | 10.4µM* | ?
COc1cc(O)c(C(=O)c2ccccc2)cc1O | nt | -6.6% | nt | ? | nt | nt
Cc1cccc(NC(=S)NCc2cccs2)c1C | 1.4% | -18.4% | -2.2% | -1.9% | -22.4% | -24.9%
Cc1cccc(NC(=O)c2ccc(Cl)c(S(=O)(=O)N3CCCCC3)c2)n1 | 56.6% | -13.4% | nt | -0.9% | 97.8% | ?
CC(=O)Nc1ccc(NS(=O)(=O)c2cc([N+](=O)[O-])ccc2C)cc1 | 4.0% | -7.9% | nt | -12.7% | -3.2% | -3.5%
CN1/C(=C\C(=O)Nc2ccc(F)cc2)C(C)(C)c2ccccc21 | 5.22µM* | -16.1% | -23.8% | -3.9% | ? | -8.9%
O=C1C=C(c2cc(F)ccc2F)C[C@@H](c2ccc(F)cc2)C1 | 2.33µM* | -19.4% | nt | i | ? | 9.5%
COCC1CCN(C(=O)C2CCC(=O)N(Cc3cccc(F)c3)C2)CC1 (configuration not stated) | -19.6% | -15.3% | 4.2% | -0.3% | 11.9% | 2.2%
C/C(=N\NC(=O)c1cccc(S(=O)(=O)N2CCOCC2)c1)c1ccc(OC(F)F)cc1 | ? | -16.0% | nt | -7.7% | -14.1% | ?
CCOc1ccc(-n2cc(C(=O)N3CCC(C)CC3)c3cc(OC)c(OC)cc3c2=O)cc1 | 9.28µM* | -19.0% | -18.0% | -23.9% | 77.0% | -12.5%
CCOc1ccccc1-c1nnc(SCC(=O)NC2(C#N)CCCC2)o1 | ? | nt | nt | nt | 9.28µM* | -27.8%
C/C(=N\Nc1ncnc2sc(C)c(C)c12)c1ccccn1 | 0.165µM* | -21.3% | -111.6% | 5.01µM* | 0.0465µM* | ?
O=C(NCCN1CCOCC1)c1cc(-c2ccccc2Cl)nc2ccccc12 | -10.3% | -11.8% | -1.1% | -15.2% | 9.28µM* | 29.4%
CCOc1ccc(NC(=O)CSc2nc3c(oc4ccccc43)c(=O)n2-c2ccccc2C)cc1 | nt | -14.2% | nt | -21.5% | nt | nt
Cc1ccccc1C(=O)N1CCN(c2ccc(NC(=O)c3cccc(OC(C)C)c3)cc2)CC1 | ? | -5.8% | -1.0% | -17.5% | -14.6% | ?
O=C(NC1CCCC1)C(c1ccc(N2CCOCC2)cc1)N(Cc1ccccc1)C(=O)c1ccco1 (configuration not stated) | 14.7µM* | -11.7% | -8.2% | nt | nt | 17.6%
CCOc1ccc(-n2cc(C(=O)c3cc(Cl)ccc3O)cc(C#N)c2=O)cc1 | -25.7% | -6.4% | nt | -14.5% | ? | 0.8%
O=C(O)c1ccc(Nc2nc(-c3ccc([N+](=O)[O-])cc3)nc3ccccc23)cc1 | ? | -16.8% | 3.9% | -5.7% | 0.0% | 14.1%
O=c1cc(N2CCCCC2)c(-c2ccccc2)nn1Cc1ccccc1Cl | 3.29µM* | ? | -68.8% | nt | 2.62µM* | ?
O=C(NCCCN1CCOCC1)c1cc(-c2ccccc2)nc2ccccc12 | ? | -9.4% | nt | i | 7.8% | 2.5%
COc1ccc(Cn2c(C)nc3oc4cc(OC)ccc4c(=O)c3c2=O)cc1 | ? | -5.8% | 1.7% | -11.9% | ? | -22.0%
Cn1c(=O)c2c(SCc3ccccn3)nc(C3CC3)nc2n(C)c1=O | 26.0% | ? | -54.5% | ? | 19.4% | -4.5%
CC(=O)c1ccc(N2CCN(C(=O)CCCn3c(=S)[nH]c4cc5c(cc4c3=O)OCO5)CC2)cc1 | 11.7µM* | nt | ? | nt | 22.5% | ?
O=C(NC(=S)NNC(=O)c1ccccc1O)c1ccc(F)cc1 | -16.1% | -5.4% | -65.6% | -21.6% | -28.0% | -10.7%
CCCc1cc(=O)[nH]c(SCC(=O)NCc2ccc3c(c2)OCO3)n1 | 3.6% | -6.6% | 21.0% | -6.7% | 11.7µM* | 22.6%

Screens: PubChem, National Center for Advancing Translational Sciences (NCATS)
